p53ts 39C kill – cytotoxicity in p53ts cells at nonpermissive temperature; H1299-p53A138V viability at 39C, ATP luminescence, 24 h; Potency, µM (highest dose often 46.1 µM), for inactives: top-dose activity change, negative = cell killing, actives largely listed as cytotoxic; 130,000 compounds, 1.5% hits; AID 902; further: on the % scale 0 is the no-effect control and ±100 the full control effect; nearly all actives have a fitted effect of over 55% in size
Peg3 imprint – induces erasure of genomic imprints in mouse ES cells; mouse ES Peg3-LacZ reporter, beta-gal luminescence, 40 h; Potency, µM (doses to about 60.7 µM), inactives show top-dose activity change, positive = activation, most hits filed as activators; 110,000 compounds, 0.02% hits
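Gelatin-coated wells received 300 freshly trypsinized female ES cells with a Peg3LacZ-Neo reporter on the maternal allele, then incubated 40 hours at 37C. BetaGlo was added for 5 minutes at room temperature before a single luminescence read.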
p53ts 32C tox – kills p53ts cells at the permissive temperature | H1299-p53A138V at 32C, ATP luminescence viability, 24 h | Potency, µM (series often up to 46.1 µM), for inactives: top-dose activity change, negative = cytotoxicity, usual class: cytotoxic | 130,000 compounds, 0.93% hits | AID 924;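 further: 0% = DMSO and -100% = full killing by reference compound; nearly all actives have a fitted effect of over 55% in size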
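Viability by ATPlite luminescence after 24 h compound treatment (up to 46 uM) at the permissive 32C. Cells are H1299 carrying p53 A138V. Scale runs from DMSO basal to 100 uM tamoxifen as full kill; AC50 from Hill fits.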
Numbers without * were called inactive; u = inconclusive; x = no result shown; [ ] = another dose, or the depositor's remark. Shown are actives, neighbours in structure and some others; about 1.6% of the full set was active somewhere. The call rests on the fitted dose curve; in most records, active means well fitted curve in the direction sought with a large enough effect; inconclusive means small, poorly fitted or top-dose-only effect, or another doubt; inactive means no such curve, though single readings can be large; an effect the other way counts as inactive or inconclusive. Potency means the concentration at half of the fitted maximal effect.

SMILES	p53ts 39C kill	Peg3 imprint	p53ts 32C tox
COc1ccc(CCNC(=O)C2CCCN(c3nc4c(C)cc(C)cc4s3)C2)cc1OC (configuration not stated)	-30%	-6%[10.9 µM]	-9%
COc1ccccc1-c1cc2nc(C)c(CCC(=O)NCCc3ccc(SC)cc3)c(C)n2n1	-16%	-15%[10.9 µM]	7%
Cc1cccc(CSc2nc3cccnc3n2Cc2ccc(C(=O)NCc3ccco3)cc2)c1	x	x	-18%
O=C(Nc1ccc(C(=O)N2CCCCC2)cc1)c1nsc2ccccc12	3.2µM*	-69%[10.9 µM]	3.2µM*
O=C(Nc1ccncc1)c1ccc2c(c1)OCCO2	-24%	-68%	u
COc1ccc(-c2c(C#N)c(SCC(=O)Nc3ccc(C)c(C)c3)nc(C)c2C(=O)Nc2ccccc2)cc1OC	2%	-7%[10.9 µM]	19%
CCCCn1c(NC(=O)c2ccc(F)cc2)c(C#N)c2nc3ccccc3nc21	13%	-31%	-9%
CCSc1nc2sc3c(c2c(=O)n1-c1ccc(C)c(Cl)c1)CCN(C(C)=O)C3	7%	16%[10.9 µM]	2%
c1ccc(CCCNc2nnnc3ccccc23)cc1	-10%[9.22 µM]	-5%[10.9 µM]	5%[9.22 µM]
CCCn1c(=N)n(CC(O)COc2cccc(C)c2)c2ccccc21 (configuration not stated)	-23%	-17%	-14%
Cn1c(C(=O)NCc2cccs2)cc2c(=O)n(C)c3ccccc3c21	-4%	-11%	0%
COc1ccc(-n2nc3c(N4CCC(C(=O)NCc5cccc(F)c5)CC4)nnc(C)c3c2C)cc1	5µM*	7%[10.9 µM]	u
COc1ccc(-n2c(C)cc(/C=N/Nc3nnc(C)n3N)c2C)cc1	10µM*	x	u
CCCN(CCC)CCCNC(=O)c1cc2c(-c3ccc(Cl)cc3)nn(C)c2s1	13µM*	2%[10.9 µM]	-10%
CCc1ccc(-c2nc(CN3CCCC(C(=O)N4CCN(c5cc(Cl)ccc5C)CC4)C3)c(C)o2)cc1 (configuration not stated)	u	-15%[10.9 µM]	13µM*
Cc1ccc(-c2nc3cc(NC(=O)C(C)C)ccc3o2)cc1	u	-65%	u
Cc1c(-c2nsc(NC(=O)c3ccccc3)n2)nnn1-c1ccc(C(F)(F)F)c(Cl)c1	3%	-8%[10.9 µM]	6%
CCC1CCCCN1CCCNC(=O)c1cc2c(=O)n(CC)c3ccccc3c2s1 (configuration not stated)	-16%	-12%[10.9 µM]	6%
Cn1c(=O)c2cc(C(=O)NC3CCCCCC3)sc2c2ccccc21	7.9µM*	-10%[10.9 µM]	u
CC(C)CN(CCNC(=O)c1cc(-c2ccc(Cl)s2)nc2ccccc12)CC(C)C	6%	-13%[10.9 µM]	8%
O=C1c2sc3nc4ccccc4n3c2C(=O)N1c1ccccc1Cl	-12%	-12%	-2%
O=C(CSc1c2c(nc3cc(Cl)ccc13)CCCC2)N1CCN(c2ccccc2)CC1	25µM*	-17%[10.9 µM]	u
O=C(Nc1cccc(F)c1F)C1CCN(c2ncccn2)CC1	-13%	-9%[10.9 µM]	2%
Cc1ccc(S(=O)(=O)Nc2cc3c(C(=O)OCc4ccccc4)c(C)oc3c3ccccc23)cc1	-21%	-12%[10.9 µM]	1%
COc1ccc(-c2cc(-c3ccccc3O)[nH]n2)cc1OC	-19%	-47%	-29%
SMILES	p53ts 39C kill	Peg3 imprint	p53ts 32C tox
O=C1N=C(N2CCOCC2)S/C1=C1\C(=O)N(Cc2ccccc2)c2ccc(Br)cc21	15%	-8%	8%
COc1ccc(-n2nc3c(N4CCCC(C(=O)NCCc5ccc(C)cc5)C4)nnc(C)c3c2C)cc1 (configuration not stated)	u	-11%[10.9 µM]	-2%
Cc1cccc(C)c1NC(=O)c1nc(SC(C)C)ncc1Cl	-3%	-9%[10.9 µM]	5%
c1ccc(Cn2ncc3c(N4CCCCC4)ncnc32)cc1	4%	-12%	-2%
COc1ccc(Nc2c3c(nc4ccc(NC(=O)/C=C/c5cccc(OC)c5OC)cc24)CCCC3)cc1OC	10µM*	-34%[10.9 µM]	10µM*
CC(C)c1ccc2c(c1)CC[C@@H]1[C@@](C)(CN)CCC[C@]21C	-11%	-6%	1%
C=CC(=O)OCCOCCOC(=O)C=C	32µM*	-27%	-1%[1.84 µM]
CCOC(=O)c1ccc(NC(=O)c2cc(=O)c3ccc(C)c(C)c3o2)cc1	20µM*	-12%[10.9 µM]	u
CCC(C)NC(=O)Cn1c(=O)n(Cc2ccc(C(=O)NCc3ccccc3OC)cc2)c(=O)c2ccccc21 (configuration not stated)	1%	-9%[10.9 µM]	3%
COc1ccccc1C(=O)Nc1ccc2c(c1)OCCO2	16µM*	x	16µM*
CCN1C(=O)[C@H]2[C@H]3[C@H](O)[C@H](O)C/C(=N/O[C@@H](C)CN4CCCc5nc(C)c(C)cc54)[C@@H]3CC[C@@H]2C1=O	3%[9.22 µM]	x	-10%[9.22 µM]
CO[C@H]1COC(=O)C/C=C\[C@H](C)[C@@H](OC)COC(=O)[C@H](C)COC(=O)C/C=C\[C@@H]1C	10%[9.22 µM]	x	-2%[9.22 µM]
O=C(CSc1nnc(NC(=O)c2ccco2)s1)NC1CCCCC1	-15%	-12%	4%
COc1ccc(S(=O)(=O)N(C)CC(=O)O)cc1C	3%	x	0%
O=C(NCCN1CCCCC1)c1ccc(Cn2c(SCc3ccccc3)nc3cccnc32)cc1	10µM*	-12%[10.9 µM]	13µM*
COc1ccc(C(=O)NCC(c2cccnc2)N2CCN(c3ccccc3)CC2)cc1OC (configuration not stated)	u	-91%	10µM*
COCCN(Cc1ccco1)C(=O)c1cc2c(Cl)nc3ccc(C)cc3c2s1	7%	-12%[10.9 µM]	2%
CCN(c1ccccc1C)S(=O)(=O)c1nnc(NC(=O)c2ccccc2C)s1	u	14%[10.9 µM]	-15%
Cc1oc2ccc(O)c(CN(C)Cc3ccccc3)c2c1C(=O)Nc1ccccc1	u	-9%[10.9 µM]	u
O=C(Nc1ccc(CN2CCOCC2)cc1)c1cc2ccccc2o1	10µM*	-3%	10µM*
CCOc1ccc(C(=O)Nc2nnn(CC)n2)cc1	13µM*	-80%	10µM*
Cc1cccc(NC(=O)c2ccc(S(=O)(=O)N(C)C)cc2)n1	-3%	-28%	1%
CCc1ccc(OCC(=O)Nc2ncn[nH]2)c(Br)c1	1.6µM*	-22%[10.9 µM]	1.6µM*
Cc1ccc(CSC2=NC(C)(C)Nc3ccccc32)c(C)c1	u	-13%[10.9 µM]	-2%
COc1ccc(OC)c(NC(=O)Nc2cccc(OCc3cc(=O)n4cc(C)ccc4n3)c2)c1	6.3µM*	7%[10.9 µM]	6.3µM*
SMILES	p53ts 39C kill	Peg3 imprint	p53ts 32C tox
N[C@@H]1C=CC=C(C(=O)O)C1	16%	x	8%
CCCCCCS(=O)Cc1ccccc1 (configuration not stated)	7%	-7%	6%
COc1ccc(OCCCC(=O)Nc2ccc3c(c2)OCCO3)cc1	5%	-13%	-1%
O=C(COc1ccccc1)Nc1ccc2c(c1)nc1n2CCSC1	-15%	-7%	-23%
CN(Cc1ccco1)c1cc(-c2ccoc2)ncn1	-5%	-4%	2%
COc1cc(NC(=O)c2nc3ccccc3n(C)c2=O)cc(OC)c1OC	-19%	3%[10.9 µM]	-5%
COc1ccc(-n2nnnc2S(=O)(=O)CC(=O)N2CCCCC2)cc1	u	-35%	20µM*
